From PubChem BioAssay (EPA / NIEHS)
Inconclusive results are not listed. The source made the active and inactive calls. Rule for the calls, unless noted: active = hit-call score of the fitted dose curve at least 0.9, where 1 is the maximum; inconclusive = response in the unintended direction; inactive = score below 0.9.

Key:
[1] = target: Cellular tumor antigen p53 (Homo sapiens) (UniProt P04637); experiment: TOX21_p53_BLA_p2_ratio: Tox21 HCT-116 p53 Agonism Beta-lactamase Assay, Ratio, Phase 2 (AID 2283592)
Method in brief: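 Gain-of-signal p53 agonism was scored from the beta-lactamase FRET ratio (460/530 nm, 405 nm excitation) in HCT116 cells treated 16 h at 37C, 5% CO2, with DMSO serving as negative control and baseline.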

[2] = TOX21_p53_BLA_p3_viability: Viability Assessment in the Tox21 HCT-116 p53 Agonism Beta-lactamase Assay, Phase 3 (AID 2283593);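 note: cells exposed to compound for 16 h before reading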
Method in brief: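 HCT116 cells, 4000/well, dosed 5 h after plating by pin transfer (217-fold dilution from DMSO stock) and incubated 16 h at 37C, 5% CO2. Viability read as ATP luminescence with CellTiter-Glo after 30 min at room temperature.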

[3] = target: Cellular tumor antigen p53 (Homo sapiens) (UniProt P04637); experiment: TOX21_p53_BLA_p3_ratio: Tox21 HCT-116 p53 Agonism Beta-lactamase Assay, Ratio, Phase 3 (AID 2283596)
Method in brief: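 HCT116 p53-bla cells (4000/well) given compound in DMSO (217-fold dilution) after 5 h, incubated 16 h at 37C. CCF4-AM substrate 2 h at room temperature; 460/530 nm emission ratio, gain fitted against DMSO.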

[4] = TOX21_p53_BLA_p4_viability: Viability Assessment in the Tox21 HCT-116 p53 Agonism Beta-lactamase Assay, Phase 4 (AID 2283597);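 note: hits lower the luminescence signal meaning cytotoxicity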
Method in brief: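 Following a 16 h exposure at 37C, the treated HCT116 wells were first read for the FRET ratio. They were then lysed with CellTiter-Glo, and ATP luminescence was recorded after 30 min at room temperature.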

[5] = target: Cellular tumor antigen p53 (Homo sapiens) (UniProt P04637); experiment: TOX21_p53_BLA_p5_ratio: Tox21 HCT-116 p53 Agonism Beta-lactamase Assay, Ratio, Phase 5 (AID 2283599)
Method in brief: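 HCT-116 p53-bla cells (4000/well) plated 5 h, dosed with compound (217-fold DMSO dilution) for 16 h at 37 C; CCF4-AM substrate 2 h at room temperature. Activity is the 460/530 nm emission ratio (405 nm excitation), fitted in gain-of-signal direction versus DMSO.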

[6] = target: Cellular tumor antigen p53 (Homo sapiens) (UniProt P04637); experiment: TOX21_p53_BLA_p4_ratio: Tox21 HCT-116 p53 Agonism Beta-lactamase Assay, Ratio, Phase 4 (AID 2283601)
Method in brief: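 HCT-116 p53 beta-lactamase reporter cells (4000/well) preincubated 5 h, then compound (217-fold dilution of DMSO stock) for 16 h at 37C. CCF4-AM substrate added 2 h at room temperature; 460/530 nm emission ratio fitted upward versus DMSO.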

[7] = system: Thyroperoxidase (TPO), gene 54314; experiment: CCTE_Simmons_AUR_rTPO: CCTE's Amplex UltraRed Assay for Thyroperoxidase (TPO) Inhibition, Simmons Lab (AID 2283662)
Method in brief: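 Rat thyroid microsomal TPO + 25 uM AUR in 200 mM K phosphate; cpd 5 nM–87.5 uM [final], 8 conc, 0.5% DMSO; 300 uM H2O2 starts rxn; 37C dark 30 min; endpoint FI 544/590 nm; n=3.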

[8] = CCTE_Simmons_CellTiterGLO_HEK293T: Viability Assessment in CCTE's Assays for Thyroperoxidase (TPO) Inhibition, Simmons Lab (AID 2283665);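 note: cells exposed to compound for 24 h before readout; actives reduce ATP signal below DMSO vehicle meaning cytotoxicity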
Method in brief: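 HEK293T cells in DMEM with 1% FBS were dosed with 8 concentrations (5 nM–87.5 uM final, 0.5% DMSO) for 24 hr at 37C; ATP content was read by CellTiter-Glo luminescence, loss-of-signal versus DMSO, three biological replicates.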

[9] = target: Luciferin 4-monooxygenase (Photinus pyralis) (UniProt P08659); experiment: CCTE_Simmons_QuantiLum_inhib_2: CCTE's Firefly Luciferase Inhibition Assay, Simmons Lab (AID 2283767);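 note: potency for inhibitors that lower luciferase luminescence relative to DMSO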
Method in brief: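 Recombinant firefly luciferase (5 ng/well, 200 mM potassium phosphate with 1 mg/ml BSA) was exposed to 8 concentrations from 5 nM to 87.5 uM (final, 0.5% DMSO) for 30 min at 37C in the dark. Loss of luminescence versus DMSO was read after injecting D-luciferin/ATP-analogue reagent.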

[10] = CCTE_Shafer_MEA_dev_firing_rate_mean: CCTE's Neural Network Formation Assay for Mean Firing Rate, Shafer Lab (AID 2284031; active = hit-call score of the fitted dose curve at least 0.9, where 1 is the maximum; inactive = score below 0.9;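 note: curve fitted for loss of firing so AC50 reflects decreased mean firing rate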)
Method in brief: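 Primary rat cortical neurons on 48-well, 16-electrode MEAs (PEI-coated, laminin at plating), exposed from day 0 with compound renewed at DIV 5 and 9. Spikes recorded DIV 5, 7, 9, 12; well-mean firing rate collapsed to trapezoidal AUC, loss-of-signal vs DMSO.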

[11] = CCTE_Shafer_MEA_dev_per_burst_spike_percent: CCTE's Neural Network Formation Assay for Percent of Spikes in a Burst, Shafer Lab (AID 2284032; active = hit-call score of the fitted dose curve at least 0.9, where 1 is the maximum; inactive = score below 0.9;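 note: fitted as a decrease in burst spike percentage below DMSO baseline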)
Method in brief: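 Rat primary cortical neurons on 16-electrode MEA wells, dosed from plating day 0 for 12 days with renewal on DIV 5 and 9; spikes-in-bursts percentage averaged over bursting electrodes, collapsed as AUC across days 5, 7, 9, 12; loss direction versus DMSO.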

[12] = CCTE_Shafer_MEA_dev_active_electrodes_number: CCTE's Neural Network Formation Assay for Number of Active Electrodes, Shafer Lab (AID 2284040);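 note: potency for loss of active electrodes versus DMSO so lower counts are hits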
Method in brief: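 Rat cortical primary cultures, 1.5 x 10^5 cells/well, PEI-coated MEA, laminin drop. Continuous exposure DIV 0–12; full media/compound change DIV 5, 9. Readout: electrodes with mean firing ≥5 spikes/min; AUC across days; loss vs DMSO.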

[13] = CCTE_Shafer_MEA_dev_burst_rate: CCTE's Neural Network Formation Assay for Burst Rate, Shafer Lab (AID 2284042; active = hit-call score of the fitted dose curve at least 0.9, where 1 is the maximum; inactive = score below 0.9;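 note: potency for loss of burst rate below DMSO control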)
Method in brief: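 Rat primary cortical cultures on PEI/laminin MEA; compound from plating, re-dosed at DIV 5, 9 media change. Single-electrode bursts/recording length, well mean of active electrodes; AUC over DIV 5–12 recordings; loss-of-signal vs DMSO.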

[14] = CCTE_Shafer_MEA_dev_bursting_electrodes_number: CCTE's Neural Network Formation Assay for Number of Bursting Electrodes, Shafer Lab (AID 2284043);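 note: potency is for loss of bursting electrodes relative to DMSO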
Method in brief: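 Primary rat cortical neurons plated on 16-electrode MEA wells, exposed from day 0 with compound renewed at DIV 5 and 9. Electrodes bursting ≥1 burst per 2 min counted on days 5, 7, 9 and 12; trapezoidal AUC across days, fitted for loss versus DMSO.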

[15] = CCTE_Shafer_MEA_dev_per_burst_interspike_interval: CCTE's Neural Network Formation Assay for Burst Interspike Interval, Shafer Lab (AID 2284044; active = hit-call score of the fitted dose curve at least 0.9, where 1 is the maximum; inactive = score below 0.9;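 note: mean spike spacing inside bursts as AUC over recordings on days 5 7 9 12; potency for a decrease of within-burst interspike interval below DMSO level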)
Method in brief: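 Mean interspike interval within single-electrode bursts, averaged over bursting electrodes, from rat cortical cultures on MEA plates recorded on days 5, 7, 9 and 12. Continuous compound exposure from plating; trapezoidal AUC fitted downward relative to DMSO.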

[16] = CCTE_Shafer_MEA_dev_burst_duration_mean: CCTE's Neural Network Formation Assay for Mean Burst Duration, Shafer Lab (AID 2284045; active = hit-call score of the fitted dose curve at least 0.9, where 1 is the maximum; inactive = score below 0.9;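 note: curve fitted for loss meaning shorter burst duration than DMSO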)
Method in brief: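 Primary rat cortical neurons on 48-well 16-electrode MEA plates, exposed from day 0 with renewal at DIV 5 and 9; spontaneous activity recorded on days 5, 7, 9, 12. Well-mean burst duration across bursting electrodes, collapsed as trapezoidal AUC; DMSO baseline.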

[17] = CCTE_Shafer_MEA_dev_interburst_interval_mean: CCTE's Neural Network Formation Assay for Mean Interburst Interval, Shafer Lab (AID 2284046; active = hit-call score of the fitted dose curve at least 0.9, where 1 is the maximum; inactive = score below 0.9;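 note: well-mean interburst interval of bursting electrodes as AUC over four recording days; curve fitted for decrease in interburst interval relative to DMSO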)
Method in brief: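 Rat cortical neurons, 1.5 x 10^5 cells/well, 48-well MEA; compound from day 0 through DIV 12, media and treatment renewed DIV 5/9. Recordings DIV 5, 7, 9, 12; well-mean interburst interval → trapezoidal AUC, loss direction vs DMSO.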

Measured: AC50

Sequence of Cellular tumor antigen p53 (Homo sapiens) (P04637 whole entry, looked up): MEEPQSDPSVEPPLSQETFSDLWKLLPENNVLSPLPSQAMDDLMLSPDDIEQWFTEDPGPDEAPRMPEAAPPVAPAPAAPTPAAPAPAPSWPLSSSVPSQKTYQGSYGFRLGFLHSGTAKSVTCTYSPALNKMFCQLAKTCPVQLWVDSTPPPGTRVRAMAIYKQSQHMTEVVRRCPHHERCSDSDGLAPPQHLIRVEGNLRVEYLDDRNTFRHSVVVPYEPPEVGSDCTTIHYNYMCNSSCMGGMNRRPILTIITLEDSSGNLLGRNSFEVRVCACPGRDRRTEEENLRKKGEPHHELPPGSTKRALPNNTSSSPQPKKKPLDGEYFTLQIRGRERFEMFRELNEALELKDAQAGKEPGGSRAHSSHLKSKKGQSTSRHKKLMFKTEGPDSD
Sequence of Luciferin 4-monooxygenase (Photinus pyralis) (P08659 whole entry, looked up): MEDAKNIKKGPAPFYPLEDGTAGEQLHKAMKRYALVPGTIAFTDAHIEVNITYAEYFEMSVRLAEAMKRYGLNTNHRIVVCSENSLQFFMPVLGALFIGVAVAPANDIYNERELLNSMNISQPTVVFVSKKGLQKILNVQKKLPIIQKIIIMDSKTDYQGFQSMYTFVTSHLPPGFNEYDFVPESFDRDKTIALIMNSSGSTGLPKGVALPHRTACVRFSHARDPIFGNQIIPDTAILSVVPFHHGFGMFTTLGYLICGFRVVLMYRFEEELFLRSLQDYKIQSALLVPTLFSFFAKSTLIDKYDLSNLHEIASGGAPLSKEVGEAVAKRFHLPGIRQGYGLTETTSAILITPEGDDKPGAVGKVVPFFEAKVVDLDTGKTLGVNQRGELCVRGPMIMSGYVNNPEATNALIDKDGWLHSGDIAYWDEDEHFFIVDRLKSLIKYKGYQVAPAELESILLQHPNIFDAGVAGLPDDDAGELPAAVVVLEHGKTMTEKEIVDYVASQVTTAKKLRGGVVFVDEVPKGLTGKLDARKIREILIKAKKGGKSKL

[CH3][Hg][Cl]
active: [1] 44800 nM | [2] 79600 nM | [3] 1770 nM | [5] 2250 nM | [8] 4180 nM | [9] 4220 nM | [10] 177 nM | [11] 306 nM | [12] 360 nM | [13] 207 nM | [14] 370 nM | [15] 322 nM | [16] 260 nM | [17] 340 nM
inactive: [4] | [6] | [7]
